# Only some compounds are listed: those with a hit (about 1% of all), similar ones and a draw of the others.
# VCAM1 TNFa inh: reduces TNF alpha induced VCAM1 expression in HUVEC. 95,000 compounds, 0.48% hits. HUVEC TNFa-induced VCAM-1 immunofluorescence, high-content imaging. AID 802. inhibition, % at 2 µM;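 active = inhibition above the batch mean plus 3 SD, with images confirmed as a hit by eye, cut at about 37% in these data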;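 note: 0% = TNF-stimulated DMSO wells and 100% = unstimulated control wells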
# E-sel TNF inh: blocks E-selectin expression induced by TNF alpha; 120,000 compounds, 0.71% hits; HUVEC TNFa-induced E-selectin immunofluorescence, high content; inhibition, % at 2 µM; AID 1246;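 active = inhibition above the batch mean plus 3 SD, and confirmed as a hit on visual image review, cut at about 43% in these data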;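 note: 0% = TNF-stimulated DMSO wells and 100% = unstimulated control wells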
# TNFa cytotox: HUVEC cytotoxicity counter-screen, TNF alpha stimulated; HUVEC TNFalpha-stimulated, Hoechst cell count, imaging; cell count reduction, % at 2 µM; 93,000 compounds, 0.17% hits; AID 848;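 active = cell count reduction exceeding the screen mean by over 5 SD, scaled to untreated wells per plate, cut at about 78% in these data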;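 note: cells counted after 24 h of TNF alpha exposure following the 1 h pretreatment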
# F-actin modifier: alters cytoskeleton assembly in HUVEC cells. HUVEC TNFa F-actin phalloidin imaging, high content. inhibition, % at 2 µM. 91,000 compounds, 0.18% hits. AID 836;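 active = inhibition above the batch mean plus 3 SD and confirmed as a hit by visual image inspection, cut at about 30% in these data, passing the limit was not always enough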
# * marks the source's active call; other numbers are inactive results; u = inconclusive; x = no result shown.
SMILES,VCAM1 TNFa inh,E-sel TNF inh,TNFa cytotox,F-actin modifier
Cn1nc(C(F)(F)F)c(C(=O)Nc2ccc(F)cc2F)c1Sc1ccc(C(F)(F)F)cc1,-6,1,1,63*
CCNc1nc(C)nc2c1oc1ccccc12,52,x,92*,-29
Cc1cc(-c2ccco2)n(CC(=O)NCc2ccco2)n1,3,76*,-19,2
CCOC(=O)C(CC)n1nc(C)n2c(cc3sccc32)c1=O (configuration not stated),x,46*,x,x
COc1ccc(C)cc1S(=O)(=O)Nc1cccc(SC)c1,51*,17,6,-20
COc1ccccc1N1CCN(S(=O)(=O)c2cc(C)sc2C)CC1,8,-13,-18,12
Cn1cnnc1SCC(=O)Nc1c(F)cc(F)cc1Br,6,11,-1,5
COC(=O)c1cc2c(s1)CS(=O)C2 (configuration not stated),x,96*,x,x
COc1ccc(Cn2c(CCC(=O)O)nc3cccnc32)cc1,93*,x,71,-16
O=C(c1ccco1)N1CCN(C(=O)N2c3ccccc3Sc3ccccc32)CC1,83*,-6,73,-8
COc1ccc(C2C(C(=O)OCC(=O)N3CCCCC3)CCC(=O)N2c2ccc(OC)cc2)cc1 (configuration not stated),3,x,-9,2
CCOc1ccccc1Nc1nnc(SCC(=O)Nc2nc(-c3ccc(OC)cc3)cs2)s1,x,-12,x,x
CSc1oc(-c2ccco2)nc1S(=O)(=O)c1ccccc1,13,x,82*,14
O=[N+]([O-])/C=C/c1c(OCc2ccccc2)ccc2ccccc12,56*,8,-1,x
CCC(=O)Nc1nc(-c2ccccc2)ns1,58*,12,x,-10
CC1(C)CC2CC(C)(CN2C(=O)c2cc(-c3ccccc3O)on2)C1 (configuration not stated),2,x,-9,-14
COc1ccc2ccccc2c1C1CC(=O)N2CN(Cc3ccco3)CSC2=C1C#N (configuration not stated),8,x,-12,2
CN=C(Nc1cc(C)nn1CCC#N)c1ccccc1,-4,-11,-5,-39
Nc1nonc1-c1nc2ccccc2n1CC(=O)N1CCCCC1,x,-2,x,x
Cc1cc(NC(=O)CCC(=O)N(CC(=O)NC2CCCC2)c2ccccc2)no1,15,26,5,7
COc1ccc(OC)c(C2CC(=O)c3c([nH]c(C(=O)OC(C)C)c3C)C2)c1 (configuration not stated),41*,12,57,7
Nc1cccc(-n2nncc2-c2ccc(Cl)cc2)c1,11,65*,-4,-9
O=C(CN(C(=O)CCC(=O)Nc1ccccn1)c1ccc2c(c1)OCO2)NCc1ccco1,6,70*,-47,25
CCOc1ccc(C(F)(F)F)cc1NC(C)=O,2,x,15,-18
CCC(CC)C(=O)N(c1ccc(F)cc1)C1C=CS(=O)(=O)C1 (configuration not stated),11,x,-33,-22
SMILES,VCAM1 TNFa inh,E-sel TNF inh,TNFa cytotox,F-actin modifier
O=C(Nc1cccc(F)c1)NC1(C(=O)N2CCN3CCCC3C2)CCCCC1 (configuration not stated),14,-6,-5,-2
C/C(=N\NC(=O)c1cccc(S(=O)(=O)Nc2ccccc2Cl)c1)c1ccco1,x,-1,x,x
COc1ccc(OC)c(C2C3=C(COC3=O)Nc3cc4c(cc32)OCO4)c1 (configuration not stated),96*,0,76,16
Clc1ccc(Cc2ccc(Cl)nn2)c(Cl)c1,8,18,-2,3
CCOC(=O)c1sc(=N)n(-c2ccc(OC)cc2)c1C,4,64*,1,18
Cc1cc2nc(-c3ccc(SCc4ccc(C#N)cc4)nc3)[nH]c2cc1C,-6,90*,5,-9
Cc1ccccc1Cn1ccc(NC(=O)c2cnn3c2NC(c2ccccc2)CC3C(F)(F)F)n1 (configuration not stated),4,75*,-34,16
CC(C)(C)SCCNC(=O)CN(c1ccc(F)c(Cl)c1)S(C)(=O)=O,6,34,9,9
CN1C(=O)S/C(=C\c2ccccc2OCc2ccc(C(=O)O)cc2)C1=O,x,100*,x,x
CCOC(=O)c1cnn(-c2nc(-c3ccc(C)cc3)cs2)c1C(F)(F)F,96*,x,77,-68
CSC1=NCCN1C(=O)Cc1ccc(Cl)cc1,44*,-6,10,-8
CS(=O)(=O)Nc1ccc(C(=O)NC2CCCC2)cc1,12,-3,-20,-6
C=CCN1CCN(C(c2cc(OC)ccc2OC)c2nnnn2CC2CCCO2)CC1 (configuration not stated),1,71*,-3,-23
COC(=O)c1ccc(-n2nnnc2SCC(=O)N2CCCCC2)cc1,u,x,100*,-14
Cc1ccc2nc(C)cc(Nc3ccc4c(c3)OCCO4)c2c1,22,-4,-14,5
CCOC(=O)N1CCN(C(=O)CS(=O)Cc2nc(-c3ccc(C)cc3)oc2C)CC1 (configuration not stated),-1,-10,-9,-10
CC1CCN(C(=O)c2cc3nc(-c4ccccc4)cc(-c4ccccc4)n3n2)CC1,-19,-2,4,x
CC(=O)c1cccc(NC(=O)Nc2cnn(Cc3ccc(F)cc3)c2)c1,x,-12,x,x
COC(=O)c1ccc(S(=O)(=O)N2C3CCC2CC(NC(=O)NC2CCCCC2)C3)cc1 (configuration not stated),13,8,-5,-5
CC(=O)C1=C(C)NC(SCc2cccc3ccccc23)=C(C#N)C1c1ccco1 (configuration not stated),x,67*,x,x
CCOC(=O)C1CCN(Cc2cn[nH]c2-c2ccccc2)CC1,-6,2,-31,-8
Cc1ccc(S(=O)(=O)c2cc(C#N)c(=O)[nH]c2N)cc1,-4,9,-23,62*
COc1ccc(-n2nnnc2S(=O)(=O)CC(=O)N2CCCCC2)cc1,u,82*,-18,6
CC(=O)Nc1ccc(S(=O)(=O)N(C)c2ccccc2)cc1,x,-21,x,x
Cc1cc(SCC(=O)c2cccs2)nc2ccccc12,x,75*,x,x
SMILES,VCAM1 TNFa inh,E-sel TNF inh,TNFa cytotox,F-actin modifier
O=C(Nc1ccc(F)cc1)N1CCOCC1,-3,77*,-4,36
CC1(C)CC(=O)C2=C(C1)NCN(Cc1ccc3c(c1)OCO3)C2,7,49*,-9,1
O=C1CC(N2CCN(Cc3ccc4c(c3)OCO4)CC2)C(=O)N1Cc1ccc(N2CCCC2=O)cc1 (configuration not stated),80*,x,92*,32
O=C(c1ccc(Br)cc1)c1cc([N+](=O)[O-])ccc1N1CCCCC1,92*,15,63,-39
Cc1ccccc1-n1ccnc1SCC(=O)O,-18,65*,-3,-8
COCCNC(=O)c1c[nH]c2cc(OC)c(OC)cc2c1=O,-1,3,-22,22
COc1ccc(CC(=O)OCc2cc3ccc(C)cc3[nH]c2=O)cc1,93*,x,71,-28
